In the supplement of paper PMC4840960:

Key:
[1] = tested on: E18 rat cortical neuron-glia co-culture; assay: fiber score / MBP score (myelination specific beyond OL differentiation) (ratio); higher = more myelination-specific MBP alignment; conditions: treatment time: 8 days (DIV5-DIV13)
In short: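 The measure is the ratio of fiber score to MBP score, where fiber score is continuous MBP fiber length per Olig2+ nucleus and MBP score is thresholded MBP area × intensity per Olig2+ nucleus. Primary E18 rat cortical co-cultures received library compounds at 1 or 5 µM in myelination medium from DIV5 to DIV13, then were fixed in 4 % paraformaldehyde and stained for MBP, Olig2 and DAPI before analysis of four 10X fields per well in duplicate wells.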

[2] = tested on: E18 rat cortical neuron-glia co-culture; assay: myelination (MBP fiber length per Olig2+ nucleus), % of 1 µM DAPT response (DMSO = 0) (% of DAPT); higher = more myelination, active = 50 or more; conditions: treatment time: 8 days (DIV5-DIV13)
In short: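 The myelination value was the continuous straight MBP fiber length per Olig2+ nucleus, scaled between 0.1 % DMSO (0) and a 1 µM positive control (100). It was measured in primary E18 rat cortical co-cultures treated with library compounds at 1 or 5 µM in myelination medium from DIV5 through DIV13. Cells were fixed in 4 % paraformaldehyde and stained for MBP, Olig2 and DAPI, and four 10X fields per well were imaged in duplicate wells.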

Compound	fiber score / MBP score ([1]; 1 µM)	fiber score / MBP score ([1]; 5 µM)	myelination ([2]; 1 µM)	myelination ([2]; 5 µM)
CC(C)c1ccc2oc3nc(N)c(C(=O)O)cc3c(=O)c2c1 [Amlexanox]	0.826	1.05	-13.2 (inactive)	0.757 (inactive)
CCCNC(C)C(=O)Nc1ccccc1C (stereo not drawn) [Prilocaine]	0.73	1.1	-5.12 (inactive)	9.24 (inactive)
NS(=O)(=O)c1cc2c(cc1Cl)NCNS2(=O)=O [Hydrochlorothiazide]	0.749	0.819	-8.91 (inactive)	-12.5 (inactive)
COc1ccc2cc([C@H](C)C(=O)O)ccc2c1 [Naproxen]	0.831	0.859	-5.15 (inactive)	-4.96 (inactive)
CCN(Cc1ccncc1)C(=O)C(CO)c1ccccc1 (stereo not drawn) [Tropicamide]	0.511	0.747	-22.3 (inactive)	-16.2 (inactive)
CN(C)CCCN1c2ccccc2Sc2ccc(Cl)cc21 [Chlorpromazine]	1.04	1.17	8.68 (inactive)	-2.13 (inactive)
CN(C)CCCSc1ccccc1NC(=O)/C=C/c1ccccc1 [Cinanserin]	0.858	0.995	-5.83 (inactive)	9.08 (inactive)
NC(N)=Nc1nc(CSCC/C(N)=N/S(N)(=O)=O)cs1 [Famotidine]	0.875	0.752	-13.8 (inactive)	-21.2 (inactive)
CCN1CCN(C(=O)N[C@@H](C(=O)N[C@@H]2C(=O)N3[C@@H]2SC(C)(C)[C@@H]3C(=O)O)c2ccccc2)C(=O)C1=O [Piperacillin]	0.703	0.948	-13.4 (inactive)	5.13 (inactive)
NS(=O)(=O)Cc1noc2ccccc12 [Zonisamide]	0.789	0.799	-33.9 (inactive)	-30.8 (inactive)
C[C@@H]1C[C@H]2[C@@H]3CCC4=CC(=O)C=C[C@]4(C)[C@@]3(F)[C@@H](O)C[C@]2(C)[C@@]1(O)C(=O)CO [Dexamethazone]	0.866	0.845	-1.63 (inactive)	-0.917 (inactive)
C[C@H](CCC(=O)O)[C@H]1CC[C@H]2[C@@H]3C(=O)C[C@@H]4CC(=O)CC[C@]4(C)[C@H]3CC(=O)[C@]12C [Dehydrocholic Acid]	0.477	0.662	-18.3 (inactive)	-14.2 (inactive)
CC(C)c1nc(CN(C)C(=O)N[C@H](C(=O)N[C@@H](Cc2ccccc2)C[C@H](O)[C@H](Cc2ccccc2)NC(=O)OCc2cncs2)C(C)C)cs1 [Ritonavir]	0.549	0.623	-20.5 (inactive)	-13.2 (inactive)
COc1cc(OC)c(C(=O)CCCN2CCCC2)c(OC)c1 [Buflomedil]	0.901	0.768	-13.2 (inactive)	-13.3 (inactive)
Cc1sc(N)c(C(=O)c2cccc(C(F)(F)F)c2)c1C	0.681	0.698	-18.7 (inactive)	-12 (inactive)
COc1cc(C)c(/C=C/C(C)=C/C=C/C(C)=C/C(=O)O)c(C)c1C [Acitretin]	1.04	1.45	0.3 (inactive)	12 (inactive)
CCN1CCC[C@H]1CNC(=O)c1c(O)c(Cl)cc(Cl)c1OC [Raclopride]	1.05	0.709	18.4 (inactive)	-30.6 (inactive)
COc1cc(CNC(=O)CCCC/C=C\C(C)C)ccc1O [Zucapsaicin]	0.875	1.51	-19.7 (inactive)	98.2 (active)
COc1c2occc2cc2ccc(=O)oc12 [Methoxsalen]	0.488	0.29	-11.8 (inactive)	-16.1 (inactive)
CN1CCC(=C2c3ccccc3CCc3sccc32)CC1 [Pizotyline]	0.579	0.636	-41 (inactive)	-22 (inactive)
COC(=O)Nc1nc2cc(C(=O)c3ccccc3)ccc2[nH]1 [Mebendazole]	0.624	0.207	71.4	-22.3 (inactive)
Cc1cnc(NC(=O)C2=C(O)c3ccccc3S(=O)(=O)N2C)s1 [Meloxicam]	0.958	1	-0.993 (inactive)	3.06 (inactive)
CC1(C)O[C@@H]2C[C@H]3[C@@H]4CCC5=CC(=O)C=C[C@]5(C)[C@@]4(F)[C@@H](O)C[C@]3(C)[C@]2(C(=O)CO)O1 [Triamcinolone Acetonide]	1.37	1.32	5.47 (inactive)	19.3 (inactive)
O=C(O)/C=C/c1ccc(Cn2ccnc2)cc1 [Ozagrel]	0.768	1.11	-6.75 (inactive)	-0.768 (inactive)
CCOC(=O)[C@H](CCc1ccccc1)N[C@@H](C)C(=O)N1Cc2ccccc2C[C@H]1C(=O)O [Quinapril]	0.878	0.825	-0.422 (inactive)	-6.78 (inactive)
COc1ccc2c(c1)c(CC(=O)O)c(C)n2C(=O)c1ccc(Cl)cc1 [Indomethacin]	0.699	0.877	-12.4 (inactive)	-7.64 (inactive)

Compound	fiber score / MBP score ([1]; 1 µM)	fiber score / MBP score ([1]; 5 µM)	myelination ([2]; 1 µM)	myelination ([2]; 5 µM)
CC(=O)O[C@]1(C(C)=O)CC[C@H]2[C@@H]3C=C(C)C4=CC(=O)CC[C@]4(C)[C@H]3CC[C@@]21C [Megestrol acetate]	0.588	0.795	-33.5 (inactive)	-31.3 (inactive)
CCN1CCN(c2cc3c(cc2F)c(=O)c(C(=O)O)cn3C2CC2)CC1 [Enrofloxacin]	0.94	0.516	-5.04 (inactive)	-19.3 (inactive)
CC(C)(C)NC(=O)[C@@H]1CN(Cc2cccnc2)CCN1C[C@@H](O)C[C@@H](Cc1ccccc1)C(=O)N[C@H]1c2ccccc2C[C@H]1O [Indinavir]	0.908	0.894	-20.5 (inactive)	-24.1 (inactive)
C[C@]12C=CC(=O)C=C1CC[C@@H]1[C@@H]2[C@@H](O)C[C@@]2(C)[C@H]1CC[C@]2(O)C(=O)CO [Prednisolone]	0.693	0.923	-6.4 (inactive)	0.38 (inactive)
CCCCNc1cc(C(=O)O)cc(S(N)(=O)=O)c1Oc1ccccc1 [Bumetanide]	0.846	0.859	-8.01 (inactive)	-11.3 (inactive)
N#Cc1ccc(C(c2ccc(C#N)cc2)n2cncn2)cc1 [letrozole]	0.937	1.09	-16.4 (inactive)	2.49 (inactive)
CN1[C@@H]2CC[C@H]1C[C@@H](OC(=O)c1c[nH]c3ccccc13)C2 [Tropisetron]	0.706	0.562	-47.4 (inactive)	-53.9 (inactive)
NC(=O)OCC(COC(N)=O)c1ccccc1 [Felbamate]	0.591	0.769	-15.5 (inactive)	-10.2 (inactive)
O=C1c2cccc3c2[C@H](CCC3)CN1[C@@H]1CN2CCC1CC2 [Palonosetron]	0.728	0.587	-11.1 (inactive)	-11.5 (inactive)
COc1cc(NC(C)CCCN)c2ncccc2c1 (stereo not drawn) [Primaquine]	0.815	0.985	-0.112 (inactive)	11.1 (inactive)
CN1CCN(CC/C=C2/c3ccccc3Sc3ccc(S(=O)(=O)N(C)C)cc32)CC1 [Thiothixene]	0.826	1.29	-6.05 (inactive)	42.5 (inactive)
CN(C)CC/C=C1/c2ccccc2COc2ccc(CC(=O)O)cc21 [Olopatadine]	0.791	0.936	-7.93 (inactive)	-5.94 (inactive)
C[C@H]1COc2c(C3(N)CC3)c(F)cc3c(=O)c(C(=O)O)cn1c23 [Pazufloxacin]	0.814	1.19	-22.4 (inactive)	17.6 (inactive)
COc1cc(C)c(Cc2cnc(N)nc2N)cc1OC [Ormetoprim]	0.746	0.726	-31.5 (inactive)	-40 (inactive)
CC(C)(C(=O)c1cccnc1)c1cccnc1 [Metyrapone]	0.588	0.894	-19.7 (inactive)	-9.03 (inactive)
Cc1noc(NS(=O)(=O)c2ccc(N)cc2)c1C [Sulfisoxazole]	0.958	0.834	-3.97 (inactive)	-6.9 (inactive)
CC(COc1ccccc1Cc1ccccc1)N1CCCCC1 (stereo not drawn) [Benproperine]	0.726	0.819	-8.06 (inactive)	-4.27 (inactive)
CN(C)CCOC(C)(c1ccccc1)c1ccccn1 (stereo not drawn) [Doxylamine]	0.674	0.969	-13.6 (inactive)	-5.08 (inactive)
Nc1nc(=O)c2nc(CNc3ccc(C(=O)N[C@@H](CCC(=O)O)C(=O)O)cc3)cnc2[nH]1 [Folic acid]	0.994	0.627	-5.35 (inactive)	-17.3 (inactive)
Nc1nc2ccc(Cl)cc2c2nc(-c3ccco3)nn12	0.556	0.773	-37.8 (inactive)	-3.25 (inactive)
C[C@H](N[C@@H](CCc1ccccc1)C(=O)O)C(=O)N1CCC[C@H]1C(=O)O [Enalaprilat]	0.936	0.731	-2.57 (inactive)	-9.9 (inactive)
C[C@H](CCC(=O)O)[C@H]1CC[C@H]2[C@@H]3[C@H](O)C[C@@H]4C[C@H](O)CC[C@]4(C)[C@H]3CC[C@]12C [Chenodeoxycholic Acid]	0.861	0.787	-8.08 (inactive)	-12 (inactive)
Clc1ccc2c(c1)C(N1CCNCC1)=Nc1ccccc1O2 [Amoxapine]	1.09	0.185	0.685 (inactive)	-23.6 (inactive)
Nc1nc2ccc(OC(F)(F)F)cc2s1 [Riluzole]	0.879	0.478	-26.1 (inactive)	-52.5 (inactive)
CCN1CCCC1CNC(=O)c1cc(S(N)(=O)=O)ccc1OC (stereo not drawn) [Sulpiride]	0.858	0.751	-10.3 (inactive)	-10.8 (inactive)
Cc1ncc([N+](=O)[O-])n1CC(O)CCl (stereo not drawn) [Ornidazole]	0.58	0.686	-14.7 (inactive)	-1.4 (inactive)
